# Literature values as cited in PubChem BioAssay AID977611.
# Where a name gives a salt, the structure may show the parent alone. Among all 3,900 compounds or so, about 3,900 (100%) were called active. Cut-off not given; nearly all actives show Kd up to about 4200 µM. The set was probably picked from earlier hits. Some of the results follow. Bridge positions count the residues as written; N and C are the ends. Where a SMILES comes first, the peptide text is derived from it. Non-standard residues stand in square brackets, D forms with d. Square brackets hold non-standard residues; d marks the D form. Residues, ends and D or L forms follow the SMILES beside them. Peptide text beside a SMILES is read from it. [ ]: non-standard residue; d: D form. * marks the point of attachment. Orn(CH(NH2)2) = NC(N)NCCC[C@H](N)C(=O)O; Cha = N[C@@H](CC1CCCCC1)C(=O)O; Tfa = O=C(C(F)(F)F)*
# Test: PubChem AID 977611
# Settings: PDB protein-ligand complexes, literature Kd
compound,measurement,setting,value
CCCCC/C=C\C/C=C\CCCCCCCCCC(=O)N[C@@H](CO[C@H]1O[C@H](CO)[C@H](O)[C@H](O)[C@H]1O)[C@H](O)[C@H](O)CCCCCCCCCCCCCC,Kd,"protein: L363, PDB entry 3ubx",0.0252 µM (active)
CCCCCC[C@@H](O)[C@H](CCCCCC)C(=O)O,Kd,"protein: Peptidoglycan recognition protein 1, PDB entry 3t2v",0.103 µM (active)
CC(C)C[C@H](N)C(=O)N[C@@H](Cc1ccc(O)cc1)C(=O)N[C@@H](CC1CCCCC1)C(=O)N[C@@H](CC1CCCCC1)C(=O)N1CCC[C@H]1C(=O)N[C@@H](CCCNC(N)N)C(=O)N1CCC[C@H]1C(=O)N[C@H](C(N)=O)[C@@H](C)O (H-LY[Cha][Cha]P[Orn(CH(NH2)2)]PT-NH2),Kd,"protein: Chaperone protein DnaK, PDB entry 4hy9",0.08 µM (active)
CC(C)C[C@H](NC(=O)[C@@H](N)CCCCN)C(=O)N[C@@H](Cc1ccc(O)cc1)C(=O)N[C@@H](CC1CCCCC1)C(=O)N[C@@H](CC(C)C)C(=O)N1CCC[C@H]1C(=O)N[C@@H](CCCNC(N)N)C(=O)N1CCC[C@H]1C(=O)N[C@H](C=O)[C@@H](C)O (H-KLY[Cha]LP[Orn(CH(NH2)2)]PT-aldehyde),Kd,"protein: E. coli Chaperone protein dnaK, PDB entry 3dpo",0.0055 µM (active)
CC[C@H](C)[C@H](NC(=O)[C@H](CC1CCCCC1)NC(=O)[C@H](Cc1ccc(O)cc1)NC(=O)[C@@H](N)CC(C)C)C(=O)N1CCC[C@H]1C(=O)N[C@@H](CCCNC(N)N)C(=O)N1CCC[C@H]1C(N)=O (H-LY[Cha]IP[Orn(CH(NH2)2)]P-NH2),Kd,"protein: Chaperone protein DnaK, PDB entry 4hyb",0.35 µM (active)
NC1NC(=O)c2c([nH]c(=S)n2CCO)N1 (centres undefined),Kd,"protein: 7,8-DIHYDRO-6-HYDROXYMETHYLPTERIN-PYROPHOSPHOKINASE, PDB entry 4ad6",16.7 µM (active)
H-INPTGCARSEPKI-OH,Kd,"protein: WD repeat-containing protein 5, WDR5, PDB entry 4erq",0.075 µM (active)
H-VNPTGCARSEPKMS-OH,Kd,"protein: WD repeat-containing protein 5, WDR5, PDB entry 4ery",0.054 µM (active)
C[C@H](NC(=O)[C@H](CC(=O)O)NC(=O)[C@H](CCCCN)NC(=O)[C@H](CO)NC(=O)[C@H](C)NC(=O)[C@@H](N)CO)C(=O)O (H-SASKDA-OH),Kd,"protein: Histone-lysine N-methyltransferase SETD7 (Y335F mutant), PDB entry 4j7i",8.8 µM (active)
H-KEKSD-OH,Kd,"protein: Coatomer subunit beta', PDB entry 4j77",3.4 µM (active)
NC(N)=N/C=C/C[C@H](N[C@H](CCC(=O)O)C(=O)O)C(=O)O,Kd,"protein: Nopaline-binding periplasmic protein NocT WT, PDB entry 4pox",3.7 µM (active)
CC(C)(C)c1cccc(C2C=CC=NC2=O)c1 (centres undefined),Kd,"protein: RNA-directed RNA polymerase, PDB entry 4ih7",5.8 µM (active)
NC1NC(=O)c2[nH]cc(CN3C[C@H](CO)[C@@H](O)C3)c2N1 (some centres undefined),Kd,"protein: Purine nucleoside phosphorylase (W16Y, W94Y, W178Y, H257W mutation), PDB entry 4ear",0.000151 µM (active)
CC1(C)CNC(=[N+]2CCN(c3ncnc4sc(CC(F)(F)F)cc34)CC2)S1,Kd,"protein: Menin (A541T mutation), PDB entry 4gq4",0.022 µM (active)
C[C@H](NC(=O)[C@H](CCCCN)NC(=O)[C@H](CC(=O)O)NC(=O)[C@@H](N)CCCCN)C(=O)N[C@@H](CCCCN)C(=O)N[C@@H](CO[P+](O)(O)O)C(=O)N[C@@H](CS)C(=O)O,Kd,"protein: 14-3-3 PROTEIN ZETA/DELTA, PDB entry 4bg6",0.069 µM (active)
CC(C)[C@H](NC(=O)[C@H](CO[P+](O)(O)O)NC(=O)[C@H](CCCCN)NC(=O)[C@H](CCCNC(N)N)NC(=O)[C@H](CCCNC(N)N)NC(=O)[C@H](C)N)C(=O)O,Kd,"protein: 14-3-3 protein sigma, PDB entry 3ux0",0.55 µM (active)
CC(C)[C@H](NC(=O)[C@H](CO[P+](O)(O)O)NC(=O)[C@H](CCCCN)NC(=O)[C@H](CCCNC(N)N)NC(=O)[C@H](CCCNC(N)N)NC(=O)[C@@H](N)CCCCN)C(=O)O,Kd,"protein: 14-3-3 protein sigma, PDB entry 4fr3",0.07 µM (active)
NC(=NCC[C@H](N)C(=O)O)NO,Kd,"protein: Arginase, PDB entry 4q3u",0.36 µM (active)
CC[C@H](C)[C@H](NC(=O)[C@@H](NC(=O)[C@H](Cc1ccc(O)cc1)NC(=O)[C@H](C)N)[C@@H](C)O)C(=O)N[C@@H](CS)C(=O)N[C@@H](C)C(=O)NCC(=O)N[C@H](C(=O)N[C@@H](CCC(N)=O)C(=O)N[C@H](C(=O)N[C@@H](CC(=O)O)C(=O)N1CCC[C@H]1C(=O)O)[C@@H](C)O)[C@@H](C)O (H-AYTICAGTQTDP-OH),Kd,"protein: Dynein light chain 1, cytoplasmic LC8, PDB entry 4qh7",1.14 µM (active)
H-FNIVGTTYPC-OH,Kd,"protein: Gephyrin GephE, PDB entry 4u90",0.288 µM (active)
CC[C@H](C)[C@H](NC(=O)[C@H](CC(N)=O)NC(=O)[C@@H](N)Cc1ccccc1)C(=O)N[C@H](C(=O)NCC(=O)N[C@H](C(=O)N[C@H](C(=O)N[C@@H](Cc1ccc(O)cc1)C(=O)N1CCC[C@H]1C(=O)O)[C@@H](C)O)[C@@H](C)O)C(C)C (H-FNIVGTTYP-OH),Kd,"protein: Gephyrin GephE, PDB entry 4tk2",190 µM (active)
CC[C@H](C)[C@H](NC(=O)[C@@H](NC(=O)[C@@H](NC(=O)[C@H](CCCCN)NC(=O)[C@H](CC(=O)O)NC(=O)[C@@H](N)C(C)C)C(C)C)C(C)C)C(=O)N[C@@H](CC(N)=O)C(=O)N1CCC[C@H]1C(=O)N[C@@H](Cc1ccc(O)cc1)C(=O)N[C@@H](Cc1ccccc1)C(=O)NCC(=O)O (H-VDKVVINPYFG-OH),Kd,"protein: Malcavernin CCM2 PTB domain, PDB entry 4wj7",13 µM (active)
CC[C@H](C)[C@H](NC(=O)[C@H](CO)NC(=O)[C@@H](N)Cc1ccccc1)C(=O)N[C@H](C(=O)NCC(=O)N[C@H](C(=O)N[C@@H](CC(C)C)C(=O)N[C@@H](Cc1ccc(O)cc1)C(=O)N1CCC[C@H]1C(=O)O)[C@@H](C)O)C(C)C (H-FSIVGTLYP-OH),Kd,"protein: Gephyrin GephE, PDB entry 4tk3",8 µM (active)
same,Kd,"protein: Gephyrin GephE, PDB entry 4tk4",8 µM (active)
CC[C@H](C)[C@H](NC(=O)[C@H](CC(N)=O)NC(=O)[C@@H](N)Cc1ccccc1)C(=O)N[C@H](C(=O)NCC(=O)N[C@H](C(=O)N[C@H](C(=O)N[C@@H](Cc1ccc(O)cc1)C(=O)N1CCC[C@H]1C(=O)N[C@H](C(=O)N[C@@H](CC(N)=O)C(=O)O)[C@@H](C)CC)[C@@H](C)O)[C@@H](C)O)C(C)C (H-FNIVGTTYPIN-OH),Kd,"protein: Gephyrin GephE, PDB entry 4tk1",190 µM (active)
NC(N)=NCCC[C@@H](C(=O)O)N1[C@@H](C(=O)O)CC[C@@H]1O,Kd,"protein: Nopaline-binding periplasmic protein NocT-M117N, PDB entry 4pp0",39.9 µM (active)
NC(N)=NCCC[C@@H](C(=O)O)N1[C@H](O)CC[C@@H]1C(=O)O,Kd,"protein: Nopaline-binding periplasmic protein NocT WT, PDB entry 4pow",0.5 µM (active)
C[N+](C)(C)CCO[P+](O)(O)O,Kd,"protein: Ficolin-2, PDB entry 4nyt",4100 µM (active)
CC(O)C1C(=O)[C@H]2[C@@H]3c4c[nH]c5cccc(c45)C[C@@H]3C(C)(C)N2C1=O (some centres undefined),Kd,"protein: Sarcoplasmic/endoplasmic reticulum calcium ATPase 1, PDB entry 2EAS",0.007 µM (active)
CC(=O)N[C@H]1[C@H](O[C@H]2[C@H](O)[C@@H](O)CN[C@@H]2CO)O[C@H](CO)[C@@H](O[C@@H]2O[C@H](CO)[C@@H](O)[C@H](O)[C@H]2NC(C)=O)[C@@H]1O,Kd,"protein: Lysozyme C, PDB entry 4hpi",14.2 µM (active)
CC(=O)N[C@H]1[C@H](O[C@H]2[C@H](O)[C@@H](O)CN[C@@H]2CO)O[C@H](CO)[C@@H](O[C@@H]2O[C@H](CO)[C@@H](O[C@@H]3O[C@H](CO)[C@@H](O)[C@H](O)[C@H]3NC(C)=O)[C@H](O)[C@H]2NC(C)=O)[C@@H]1O,Kd,"protein: Lysozyme C, PDB entry 4hp0",0.76 µM (active)
CO[C@H]1O[C@H](CO)[C@@H](O)[C@H](O)[C@@H]1S[C@H]1O[C@H](CO)[C@@H](O)[C@H](O)[C@@H]1O,Kd,"protein: MANNOSYL-OLIGOSACCHARIDE 1,2-ALPHA-MANNOSIDASE, PDB entry 4ayp",0.755 µM (active)
O[C@@H]1[C@H](O)[C@@H](CO[P+](O)(O)O)O[C@@H]1O,Kd,"protein: Transcriptional regulator LsrR, PDB entry 4l5j",1000 µM (active)
same,Kd,"protein: Transcriptional regulator LsrR, PDB entry 4l51",995 µM (active)
OC[C@H]1O[C@@H](O)[C@H](O)[C@@H](O)[C@@H]1S[C@@H]1O[C@@H](CO[P+](O)(O)O)[C@@H](O)[C@H](O)[C@H]1O,Kd,"protein: 6-phospho-beta-glucosidase, PDB entry 4ipn",409 µM (active)
O=C1OC[C@@H](O[C@@H]2OC[C@@H](O[C@@H]3OC[C@@H](O)[C@H](O)[C@H]3O)[C@H](O)[C@H]2O)[C@H](O)[C@H]1O,Kd,"protein: Selenomethionine XBP1, PDB entry 4g68",0.012 µM (active)
CC(C)[C@@H]1NC(=O)[C@H](Cc2c[nH]cn2)NC(=O)[C@H](Cc2ccc(O)cc2)NC(=O)[C@H]([C@@H](C)O)NC(=O)[C@H](Cc2c[nH]cn2)NC(=O)[C@H](Cc2ccc(O)cc2)NC(=O)CSC[C@@H](C(N)=O)NC(=O)[C@H](Cc2ccc(O)cc2)NC(=O)[C@H](Cc2ccc(O)cc2)NC(=O)[C@H](CC(N)=O)NC(=O)[C@H]([C@@H](C)O)NC(=O)[C@H](CCCN=C(N)N)NC(=O)[C@H](CCCN=C(N)N)NC(=O)[C@H](CCCCNC(=O)C(F)(F)F)NC1=O ({CH2CO}-YHTYHVK(Tfa)RRTNYYC-NH2; thioether N-14),Kd,"protein: NAD-dependent protein deacetylase sirtuin-2, SIRT2, PDB entry 4l3o",1 µM (active)
Cc1noc(C)c1-c1ccc(-c2[nH]c3cncc[n+]3c2NC(C)(C)C)cc1,Kd,"protein: Bromodomain-containing protein 4 BRD4, PDB entry 4wiv",0.55 µM (active)
CC(=O)N[C@@H](Cc1ccccc1)C(=O)N[C@@H](Cc1cnc[nH]1)C(=O)N[C@H](C(=O)N[C@@H](C)C(N)=O)[C@@H](C)O (Ac-FHTA-NH2),Kd,"protein: DNA REPAIR AND RECOMBINATION PROTEIN RADA, PDB entry 4b3b",250 µM (active)
CC[C@H](C)[C@H](NC(=O)[C@H](CCC(=O)O)NC(=O)[C@H](Cc1cnc[nH]1)NC(=O)[C@@H](NC(=O)[C@@H](NC(=O)[C@H](CO)NC(C)=O)[C@@H](C)O)C(C)C)C(=O)N[C@@H](CC(C)C)C(=O)N[C@@H](CO)C(=O)N[C@@H](CCCCN)C(=O)N[C@@H](CC(C)C)C(=O)N[C@@H](CO)C(=O)O (Ac-STVHEILSKLS-OH),Kd,"protein: S100A10, PDB entry 1bt6",2 µM (active)
CC(=O)N[C@@H](CO)C(=O)N[C@@H](Cc1cnc[nH]1)C(=O)N[C@H](C(=O)N[C@@H](C)C(=O)N[C@H](C(=O)N[C@@H](CCC(=O)O)C(=O)N[C@@H](CC(N)=O)C(=O)N[C@@H](C)C(=O)N[C@@H](CC(C)C)C(=O)O)C(C)C)C(C)C,Kd,"protein: HLA class I histocompatibility antigen, B-39 alpha chain, PDB entry 4o2c",0.01 µM (active)
CC(C)[C@H](N)C(=O)N[C@@H](CCC(=O)O)C(=O)N[C@@H](CCC(N)=O)C(=O)N[C@@H](Cc1cnc[nH]1)C(=O)N[C@@H](Cc1cnc[nH]1)C(=O)N[C@@H](CCCNC(N)N)C(=O)N[C@@H](CCCNC(N)N)C(=O)N[C@H](C(=O)N[C@@H](CC(=O)O)C(=O)N[C@@H](CC(N)=O)C(=O)N[C@@H](CC(=O)O)C(=O)O)[C@@H](C)O (H-VEQHH[Orn(CH(NH2)2)][Orn(CH(NH2)2)]TDND-OH),Kd,"protein: 13F6-1-2 Fab fragment heavy chain, PDB entry 2qhr",0.041 µM (active)
CC(=O)NCC(=O)N[C@@H](CO)C(=O)N[C@@H](C)C(=O)N[C@@H](CCCNC(N)N)C(=O)N[C@@H](C)C(=O)N[C@@H](CCC(=O)O)C(=O)N[C@H](C(=O)N[C@@H](Cc1cnc[nH]1)C(=O)N[C@@H](CC(C)C)C(=O)O)C(C)C (Ac-GSA[Orn(CH(NH2)2)]AEVHL-OH),Kd,"protein: WD repeat-containing protein 5, PDB entry 3eg6",1.7 µM (active)
CC(C)[C@H](NC(=O)[C@H](CCC(=O)O)NC(=O)[C@H](C)NC(=O)[C@H](CCCNC(N)N)NC(=O)[C@H](C)N)C(=O)N[C@@H](Cc1cnc[nH]1)C(=O)O (H-A[Orn(CH(NH2)2)]AEVH-OH),Kd,"protein: WD repeat-containing protein 5, PDB entry 3emh",0.14 µM (active)
